According to PubChem BioAssay (NCATS):
Records with an inconclusive call do not appear. A number with no mark means an inactive call. The source made the active and inactive calls. Calls follow the shape of the dose curve; as a rule, active = well fitted curve in the direction sought with a large enough effect; inconclusive = small, poorly fitted or top-dose-only effect, or another doubt; inactive = no such curve, though single readings can be large; an effect the other way counts as inactive or inconclusive.

What was measured:
[1] = qHTS for Activators of Parkin Expression: LOPAC Validation Assay (FLuc Reporter) (AID 720573;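 also: 0% = DMSO and 100% = positive control compounds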)
Procedure, shortened: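 FLuc signal from Parkin-promoter coincidence reporter neuronal cells, normalized to DMSO and positive control (100%). Cells (1,500/well) pre-incubated 24 h, then exposed to LOPAC compounds in 7-point dose response for 24 h at 37 C, 5% CO2.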

[2] = qHTS Assay for Identifying Gametocytocidal Compounds (AID 743244); also: potency is read from the fitted curve at half-maximal effect;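 as to max response: % is scaled to controls: 0 for no effect and ±100 for the full control effect; actives lower the fluorescent signal which means gametocytes are killed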; conditions: P. falciparum 3D7 stage III-V gametocytes, alamarBlue, 72 h; max response: hits give low values
Procedure, shortened: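 Stage III–V gametocytes of P. falciparum 3D7 were seeded at 20,000 cells/well onto pre-dispensed compounds. After 72 h, 37 °C, 5% CO2, alamarBlue was added for another 24 h.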

CC[C@H]1CN2CCc3cc(OC)c(OC)cc3[C@@H]2C[C@@H]1C[C@H]1NCCc2cc(OC)c(OC)cc21
outcome [1]: inactive
Potency [2]: 1.41 µM (active)

CCC1(c2ccccc2)CCC(=O)NC1=O (configuration not stated)
max response [2]: -3.28%

CCS(=O)(=O)C(C)(C)S(=O)(=O)CC
max response [2]: 4.59%

C[C@@H]1CN(C2CCC(C#N)(c3ccc(F)cc3)CC2)CC[C@]1(C(=O)O)c1ccccc1 (some centres not stated)
max response [2]: -3.29%

O=C1NC2CCCCN2C12CCN(CCCN1c3ccccc3CCc3ccc(Cl)cc31)CC2 (configuration not stated)
Potency [2]: 22.4 µM (active)

C[C@@H]1CC[C@H]2[C@@H](C)C(=O)O[C@@H]3O[C@@]4(C)CC[C@@H]1[C@]32OO4
Potency [2]: 0.132 µM (active)

CN1C(=O)CN=C(c2ccccc2)c2cc(Cl)ccc21
max response [2]: -5.96%

CNC(=O)NC(O)C(Cl)(Cl)Cl (configuration not stated)
max response [2]: 8.2%

COc1ccc(CN2CCNCC2)c(OC)c1OC
max response [2]: -9.77%

OC(O)C(Cl)(Cl)Cl
max response [2]: -5.08%

CCCC(C)C1(CC)C(=O)N=C(S)NC1=O (configuration not stated)
max response [2]: 6.11%
